Most compounds without a hit are left out; they make up all but 3.4% or so of the library.
MITF primary – human MITF inhibition, primary screen | O75030 | AlphaScreen MITF homodimerization, bead proximity signal | inhibition, % at 2.6 µM | actives 0.91% (n = 650,000) | AID 1259374; in the data active means inhibition above about 50%;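 further: 0% = vehicle wells with protein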
TEAD-YAP block – TEAD-YAP interaction inhibition. HEK-TIYL cells, TEAD-Gal4/YAP UAS-luciferase luminescence. inhibition, % at 9.12 µM. actives 1.4% (n = 640,000); in the data active means inhibition above about 32%;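 further: 0% = median of test compound wells and 100% = reference inhibitor wells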
FBW7 act – activators of human E3 ligase FBW7; normalized activity (activation), % at 26.1 µM; actives 0.13% (n = 650,000); Q969H0; AlphaScreen FBW7–phospho-cyclin E peptide binding, activator screen; AID 1259310; in the data active means normalized activity above about 1.9%;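 further: purified mutant Fbw7 with reduced substrate affinity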
Target sequence (Q969H0 whole entry, looked up): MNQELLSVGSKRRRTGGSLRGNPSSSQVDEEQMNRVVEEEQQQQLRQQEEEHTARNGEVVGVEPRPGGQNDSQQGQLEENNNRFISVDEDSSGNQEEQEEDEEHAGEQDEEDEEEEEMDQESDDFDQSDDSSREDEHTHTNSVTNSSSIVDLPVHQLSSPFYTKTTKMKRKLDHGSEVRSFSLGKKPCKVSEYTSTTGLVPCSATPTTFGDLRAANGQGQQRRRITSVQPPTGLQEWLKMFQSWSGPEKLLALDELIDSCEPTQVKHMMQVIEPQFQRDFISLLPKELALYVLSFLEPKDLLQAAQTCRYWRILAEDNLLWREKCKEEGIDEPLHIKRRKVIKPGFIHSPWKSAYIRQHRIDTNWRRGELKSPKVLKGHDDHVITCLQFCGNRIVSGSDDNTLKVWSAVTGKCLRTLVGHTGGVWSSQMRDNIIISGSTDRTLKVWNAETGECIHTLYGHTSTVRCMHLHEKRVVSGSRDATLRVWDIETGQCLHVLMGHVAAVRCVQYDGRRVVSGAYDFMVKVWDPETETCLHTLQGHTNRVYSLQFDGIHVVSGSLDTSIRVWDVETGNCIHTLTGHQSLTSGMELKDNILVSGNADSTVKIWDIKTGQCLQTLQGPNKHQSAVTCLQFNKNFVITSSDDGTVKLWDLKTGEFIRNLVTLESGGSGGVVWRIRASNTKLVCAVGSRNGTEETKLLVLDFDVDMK
GPR151 activ – human GPR151 activation; AID 1508602; activation, % at 11.2 µM; PathHunter beta-arrestin GPR151 cells, luminescence; actives 1% (n = 650,000); Q8TDV0; in the data active means activation above about 4.9%;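 further: 0% = median of compound wells and 100% = cells with positive control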
* = called active by the depositor.

SMILES	MITF primary	TEAD-YAP block	FBW7 act	GPR151 activ
O=C(NCc1cccs1)C1CCCN1S(=O)(=O)c1cccc2nsnc12 (stereo not given)	-21	-11	0	0
COc1ccc(C2/C(=C(\O)c3ccccc3)C(=O)C(=O)N2c2nc3ccccc3s2)c(OC)c1 (stereo not given)	18	20	0	0
Cc1ccc2nc(-c3ccc(OC(=O)c4ccc(Br)o4)cc3)sc2c1	8	65*	0	1
CC(C)c1cc(C(=O)Nc2cccnc2Cl)no1	10	-44	0	0
CN(CCc1ccccn1)Cc1ccccc1C(F)(F)F	35	-2	0	-1
Oc1ccc(C2NN=C(Cc3ccccc3)S2)c(O)c1 (stereo not given)	102*	8	0	0
Cc1ccc(NC(=O)N[C@H]2C[C@H]3C(=O)N[C@H](CC(C)C)C(=O)N3C2)cc1Cl	-8	-3	0	0
COc1ccccc1N1CCN(C(=O)Cn2c(=S)[nH]c3ccccc3c2=O)CC1	9	0	0	3
Clc1ccc(-n2ncc3c(N4CCCC4)ncnc32)cc1	-3	35*	0	3
CCN1CCN(C(c2ccccc2OC)c2nnnn2C(C)(C)CC)CC1 (stereo not given)	3	-18	0	1
COc1ccc(Cl)cc1-n1c(SCc2ccccc2F)nc2[nH]ncc2c1=O	-2	-11	0	1
CCOc1ccc2nc(N3CCC(C(=O)N4CCC(C(N)=O)CC4)CC3)sc2c1	1	19	0	-1
Cc1csc(-c2cnc3ccc(NCc4ccccn4)nn23)c1	12	40*	0	1
CC(=O)N(C1=C(N2CCCCC2)C(=O)c2ccccc2C1=O)c1ccccc1C	14	36*	0	-2
Nc1nc2ccc(Cc3ccc4nc(N)sc4c3)cc2s1	10	41*	0	-1
Cc1cnc(-c2cccc(N)c2)nc1NCCOc1ccccc1	-1	0	0	4
O=C(c1cc2c(ccc3ccccc32)oc1=O)N1CCCC1	2	-3	3.2*	0
CC(=O)NCC1(c2ccccc2)SC(NC(C)=O)=NN1C(C)=O (stereo not given)	16	60*	0	0
OC(CN1C2=NCCCN2c2ccccc21)c1ccc2c(c1)OCO2 (stereo not given)	5	3	0	0
COc1ccc(S(=O)(=O)Oc2ccc(C=C3C(=O)NC(=S)NC3=O)cc2OC)cc1	-6	54*	0	0
c1cncc(CCNc2ccc3ncc(-c4ccc5[nH]ccc5c4)n3n2)c1	-11	-12	-1	1
O=C(NC1CC1)c1ccnc(Cl)c1	-3	0	0	0
COc1ccc(S(=O)(=O)Nc2cc3c4c(oc3cc2C)CCCC4=O)cc1	1	55*	0	1
Cc1ccccc1OCC(=O)Nc1cccc(NC(=O)COc2ccccc2C)n1	13	-4	0	0
CC1=C(C(=O)Nc2cccc(Cl)c2)C(c2ccc(O)cc2)NC(=O)N1 (stereo not given)	12	6	0	0
SMILES	MITF primary	TEAD-YAP block	FBW7 act	GPR151 activ
O=C(Nc1ccc2c(c1)OCO2)c1ccccc1SCC(=O)N1CCc2ccccc21	-10	36*	0	-1
CCOc1ccc(CN2CCN(S(=O)(=O)CC)CC2)cc1OC	37	-5	0	-1
CN=c1scc(-c2cccs2)n1/N=C/c1ccc(O)c(O)c1O	32	71*	-1	-3
Cc1ccc(NC(=O)CS(=O)CC(=O)Nc2ccc3c(c2)CCC3)cc1 (stereo not given)	-7	-7	0	1
CCNc1cc(C)nc(NCCNC(=O)Nc2cc(Cl)ccc2OC)n1	2	33*	0	-1
CCOC(=O)N1CC=C2C(C#N)=C(N)C(C#N)(C#N)C(C)C2C1 (stereo not given)	9	68*	0	1
CC(=O)N/C(=N\c1nc(C)cc(C)n1)Nc1ccc2ccccc2c1	-5	52*	0	0
CCOc1ccc(-c2nc(-c3ccc([N+](=O)[O-])cc3)no2)cc1OCC	-9	-8	0	-1
O=C(N/N=C/c1ccc(O)cc1)c1cc(O)c(O)c(O)c1	59*	8	0	0
CC(C)C(=O)NC(c1ccccc1Cl)c1ccc2cccnc2c1O (stereo not given)	19	84*	-2	1
NC(=O)C1CCCc2c1[nH]c1ccc(Cl)cc21 (stereo not given)	15	7	0	1
CCOC(=O)C1=C(c2ccccc2)N=c2s/c(=C\c3ccc4c(c3)OCO4)c(=O)n2C1c1cc(C(C)C)c(OC)cc1C (stereo not given)	18	-3	2.7*	-1
Cn1ccc(-c2ccccc2Nc2ccnc(Nc3ccc(N4CCOCC4)cc3)c2)n1	-6	47*	-1	2
O/N=C/c1ccc[n+](C/C=C/c2ccccc2)c1	16	3	0	-1
CC(=O)NC1(c2ccccc2)CCN(C(=O)C2CC2)CC1	-9	2	0	3
O=C(CCCc1ccccc1)Nc1c2c(nn1-c1ccccc1)CS(=O)C2 (stereo not given)	-8	4	0	-1
COc1ccc(-c2nsc3c(N4CCOCC4)ncnc23)cc1	-22	82*	0	0
Cc1cccc(NC(=O)CSc2nc(=O)n(CCCN3CCOCC3)c3c2CCC3)c1C	3	11	0	0
COc1cccc(/C=c2/sc3nc4ccccc4n3c2=O)c1	-1	50*	0	-1
COc1cc(O)cc(OC)c1OC	-11	63*	0	3
O=C(Nc1ccc2oc(-c3cccc(I)c3)nc2c1)c1ccc(-c2cccc([N+](=O)[O-])c2)o1	-6	2	0	-1
CC(=O)Nc1ccc2nc(-c3ccc(OC(C)=O)cc3)sc2c1	-4	78*	0	0
COc1ccc(CCNc2cc(-c3ccccc3)ncn2)cc1	5	-5	1.9*	0
CCCNc1nc(Nc2ccc(-n3ccnc3)cc2)nc2c1ncn2-c1ccccc1	3	49*	0	2
Cc1nnc(SCC(=O)N2CCCC2)s1	2	-2	0	-2
Cc1cccc(N2CCN(C(=O)c3ccccc3)CC2)c1C	24	14	0	1
COc1ccc(C(CN)c2nc3ccccc3[nH]2)cc1OC (stereo not given)	19	1	0	-1
CCOc1ccc(-n2nc(C(=O)NCCCN3CCC(C)CC3)c3ccccc3c2=O)cc1	-4	6	0	2

Screening results deposited in PubChem BioAssay by The Scripps Research Institute Molecular Screening Center.
